# tim23-1 inh: tim23-1 yeast growth inhibition | inhibition, % at 20 µM | hit rate 1.3% among 330,000 | S. cerevisiae tim23-1 growth, BacTiter-Glo luminescence, 24 h;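 active means growth inhibition of the mutant yeast at or above 50%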;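 further: temperature-sensitive mutant grown at 25 °C; plate controls were DMSO-treated mutant yeast for no effect and medium wells lacking yeast for full effect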
# TIM10 inh: growth inhibitors of TIM10 yeast strain; S. cerevisiae TIM10 strain growth, BacTiter-Glo luminescence, 24 h; inhibition, % at 10 µM; hit rate 1.4% among 330,000;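 active means inhibition of 40% or more at the single tested concentration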;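 further: wild-type TIM10 isogenic control strain grown at permissive 25 °C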
# SKKanGAS inh: inhibitors of SKKanGAS S. pyogenes growth in kanamycin (SK-promoter or general growth effect); AID 1662; inhibition, % at 7.5 µM; BacTiter-Glo, 6 h; hit rate 1.3% among 300,000;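 active means mean replicate score, as percent of positive control median, at least 50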;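 further: strain carries kanamycin resistance gene driven by streptokinase promoter and grows in 40 µg/ml kanamycin; loss of luminescence reflects streptokinase promoter inhibition or plain growth inhibition; 0% = median of DMSO wells and 100% = positive control at its reference dose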
# tim10-1 inh: tim10-1 yeast growth inhibition | inhibition, % at 20 µM | S. cerevisiae tim10-1 ts strain growth, BacTiter-Glo, 24 h | hit rate 2.2% among 330,000;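 active means inhibition of at least 40%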;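 further: mutant grown at 25 °C; 0% = DMSO wells with yeast and 100% = wells holding no yeast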
# NLRP3 yeast inh: inhibitors of NALP3 inflammasome in yeast. Yeast reconstituted NLRP3/ASC/caspase-1, beta-gal luminescence, 24 h. inhibition, % at 10 µM. hit rate 0.39% among 330,000;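 active means inhibition of 50% or more; inactive means inhibition below 50%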;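 further: plate controls were induced DMSO wells for no effect and uninduced yeast grown without galactose for full effect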
# PfHsp90 set2: reduces growth (ATP signal) of yeast expressing P. falciparum Hsp90; inhibition, % at 9.4 µM; AID 504621; hit rate 0.32% among 310,000; S. cerevisiae expressing PfHsp90, BacTiter-Glo ATP, 48 h; yeast lacking PDR1 and PDR3 efflux regulators;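 active means every replicate shows inhibition above about 80%, whatever the replicate mean, limit read from the data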;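 further: 0% = DMSO neutral controls and 100% = 20 µM radicicol positive controls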
# tim10-1 confirm: confirmation of tim10-1 mutant yeast growth inhibitors. shares compounds with tim10-1 inh. S. cerevisiae tim10-1 ts strain growth, BacTiter-Glo, 24 h. inhibition, % at 20 µM. hit rate 56% among 7,400. AID 463213;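 active means inhibition of yeast growth at or above a set limit in either of two repeat tests at 20 µM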;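 further: tim10-1 mutant grown at permissive 25 °C to find synthetic lethal compounds; 0% = DMSO yeast wells and 100% = medium wells without yeast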
# tim10 confirm: TIM10 yeast growth inhibition, confirmed. hit rate 63% among 4,600. inhibition, % at 10 µM. shares compounds with TIM10 inh. AID 463215. S. cerevisiae tim10 strain growth, BacTiter-Glo luminescence, 24 h;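 active means inhibition of yeast growth at or above a set limit in either of two replicates at 10 µM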;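 further: this counterscreen used the strain with wild-type TIM10; 0% = yeast with DMSO and 100% = medium wells lacking yeast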
# tim23-1 conf: tim23-1 yeast growth inhibition, confirmed; inhibition, % at 20 µM; AID 463218; shares compounds with tim23-1 inh; hit rate 83% among 4,400; S. cerevisiae tim23-1 growth, BacTiter-Glo luminescence, 24 h;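 active means inhibition above about 39% in either of two replicate wells at 20 µM, limit read from the data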;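 further: temperature-sensitive tim23-1 mutant grown at 25 °C; 0% = DMSO wells with yeast and 100% = medium wells without yeast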
# Active calls of the source: *; nt = no result given. A selection: hits, their analogues and other compounds. The true share with any hit is near 4.6%.
SMILES,tim23-1 inh,TIM10 inh,SKKanGAS inh,tim10-1 inh,NLRP3 yeast inh,PfHsp90 set2,tim10-1 confirm,tim10 confirm,tim23-1 conf
Clc1cccc(Cl)c1/C=C/c1nc2ccccc2[nH]1,84.8*,65.3*,2.2,44.7*,37.7,10.5,33.9*,52.8*,88.0*
Cc1ccc(C(=O)Nc2ccc(Br)c(C(F)(F)F)c2)cc1,67.3*,63.4*,30.2,75.4*,-16.0,nt,45.2*,63.2*,62.2*
CC(=O)Oc1cccc(/C=C2\Sc3ccccc3C2=O)c1,86.2*,33.0,-2.2,43.6*,20.0,6.5,47.5*,nt,85.4*
COC(C/C=C\C(=O)[C@@H](C)OCc1ccccc1)OC,52.1*,30.0,-2.8,41.1*,17.0,nt,29.3,nt,44.9*
CC[C@@H]1C/C=C\Cc2ccccc2[C@H](C(=O)C[C@@H](O)CC(C)=O)OC1=O,51.6*,38.9,nt,54.2*,-9.7,-8.0,53.0*,nt,49.4*
COc1ccc(C(=O)Nc2c(N)nc(SCC(=O)N3CCCCCC3)[nH]c2=O)cc1OC,12.2,2.4,0.4,2.6,14.4,-7.9,nt,nt,nt
CCOc1ccc(Nc2nc(N)c3ccccc3n2)cc1,56.8*,46.0*,59.6*,62.3*,38.7,74.7,65.4*,49.6*,64.7*
CC(=O)/C(=C/c1ccccc1)C(=O)Nc1ccccc1C,68.0*,72.1*,-22.4,61.2*,36.4,-83.3,52.0*,63.5*,53.8*
N#CC(C#N)=Cc1cc2ccccc2nc1N1CCCCC1,78.0*,40.7*,11.2,53.0*,13.0,-43.5,41.8*,13.4,71.2*
Cc1cc(C(=O)COC(=O)CC2Sc3ccccc3NC2=O)c(C)n1-c1ccc(Br)cc1 (stereo unspecified),23.0,22.5,18.4,28.2,-0.7,1.7,nt,nt,nt
O=C(Nc1ccccc1N1CCOCC1)c1ccco1,-1.5,10.9,-2.2,-4.7,-21.4,-9.9,nt,nt,nt
Cc1ccc(-n2cnc3scc(-c4cccs4)c3c2=O)cc1,50.1*,30.9,2.8,41.5*,15.3,-10.6,45.5*,nt,57.5*
CNc1nc(N/N=C/c2ccc([N+](=O)[O-])cc2)nc(Nc2ccccc2)n1,28.2,24.8,3.5,10.8,45.6,14.1,nt,nt,nt
O=C(NC12CC3CC(CC(C3)C1)C2)c1ccc([N+](=O)[O-])o1,63.8*,34.2,93.0*,57.2*,33.2,0.4,66.8*,nt,51.2*
Cc1ccc(S(=O)(=O)N(C)CC(=O)N2CCCCCCC2)cc1,21.3,-0.2,-0.5,13.1,30.3,nt,nt,nt,nt
CCN(CC(=O)Nc1c(F)cccc1F)C(=O)c1cc(C)oc1C,-14.4,7.4,-2.6,6.5,16.3,nt,nt,nt,nt
O=C(NC(=S)Nc1cccc2cc(O)ccc12)c1ccccc1Br,51.5*,14.7,17.3,45.6*,36.8,4.9,20.6,nt,49.0*
CC(=O)NCCSc1ccc(S(=O)(=O)N2CCCC2)cn1,-9.7,0.3,nt,-6.2,6.3,-5.6,nt,nt,nt
CN(C)CCN(C)Cc1c2ccccc2c(CN(C)CCN(C)C)c2ccccc12,58.0*,31.8,-2.9,47.1*,4.2,-9.5,35.5*,nt,56.3*
COC(=O)C1=C(C)N(c2cc(Cl)cc(Cl)c2)C(=O)C1,52.6*,33.2,4.6,56.3*,-6.3,-7.9,53.7*,nt,46.5*
O=C(Nc1ccccc1)c1cc(-n2cnnc2)ccc1Cl,-12.1,4.8,-3.0,3.8,8.7,-10.5,nt,nt,nt
c1ccc(CNc2nc(-c3cccs3)nc3ccccc23)cc1,nt,nt,9.1,nt,nt,-7.3,nt,nt,nt
